TDP1 block – qHTS Assay for Inhibitors of Tyrosyl-DNA Phosphodiesterase (TDP1); Tyrosyl-DNA phosphodiesterase 1 (Homo sapiens), Q9NUW8; recombinant TDP1, AlphaScreen DNA substrate cleavage; Potency, µM (top dose mostly 130 µM), for the others: at the highest dose activity change, negative = inhibition, most hits filed as inhibitors; 350,000 compounds, 0.28% hits; AID 485290, 2010; also: nearly all actives have a fitted effect of over 40% in size
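Enzyme-compound mixtures sat 15 min at room temperature, followed by a 5 min reaction with 15 nM final substrate and 10 min with AlphaScreen beads. Recombinant human Tdp1 was used at 1 nM final.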
PLK1 PBD inh – qHTS for Inhibitors of PLK1-PDB (polo-like kinase 1 - polo-box domain): Primary Screen; Plk1 PBD binding of FITC phosphopeptide, fluorescence polarization; AID 720504, 2013; 360,000 compounds, 2.8% hits; Serine/threonine-protein kinase PLK1 (Homo sapiens), P53350; Potency, µM, for the others: max response, negative = inhibition, actives largely listed as inhibitors; also: series mostly up to about 57 µM; nearly all actives have a fitted effect of over 65% in size
GCN5L2 inh – qHTS Assay for Inhibitors of GCN5L2; Histone acetyltransferase KAT2A (Homo sapiens), Q92830; GCN5L2 HAT assay, ThioGlo1 CoA-SH fluorescence; Potency, µM (titrated, usually from 58.9 µM), inactives show at the highest dose activity change, negative = inhibition, usual class: inhibitors; 390,000 compounds, 0.21% hits; AID 504327, 2011
Target sequence (Q92830 whole entry, looked up): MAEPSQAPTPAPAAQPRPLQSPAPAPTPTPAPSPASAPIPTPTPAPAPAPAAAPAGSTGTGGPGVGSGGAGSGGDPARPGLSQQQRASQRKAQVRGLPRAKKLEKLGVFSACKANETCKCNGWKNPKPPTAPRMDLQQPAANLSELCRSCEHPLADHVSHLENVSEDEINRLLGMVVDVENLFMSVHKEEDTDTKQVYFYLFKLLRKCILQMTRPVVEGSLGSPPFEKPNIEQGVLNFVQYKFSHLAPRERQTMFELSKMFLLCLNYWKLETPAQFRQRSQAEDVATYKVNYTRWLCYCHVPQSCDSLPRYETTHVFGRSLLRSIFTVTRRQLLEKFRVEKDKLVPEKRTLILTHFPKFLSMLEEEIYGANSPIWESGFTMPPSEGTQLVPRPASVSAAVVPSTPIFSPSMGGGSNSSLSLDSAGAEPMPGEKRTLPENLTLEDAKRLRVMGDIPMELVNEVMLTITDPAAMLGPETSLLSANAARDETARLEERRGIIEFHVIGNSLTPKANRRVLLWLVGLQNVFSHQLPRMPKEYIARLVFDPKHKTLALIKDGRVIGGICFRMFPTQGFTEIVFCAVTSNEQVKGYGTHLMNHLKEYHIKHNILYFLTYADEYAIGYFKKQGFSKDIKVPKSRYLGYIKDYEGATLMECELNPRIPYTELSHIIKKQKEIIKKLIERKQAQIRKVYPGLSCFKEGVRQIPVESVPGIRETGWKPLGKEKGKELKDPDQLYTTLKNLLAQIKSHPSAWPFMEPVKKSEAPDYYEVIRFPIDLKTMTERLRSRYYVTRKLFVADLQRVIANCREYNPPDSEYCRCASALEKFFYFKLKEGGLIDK
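Fluorescence readout, Ex340nm/Em540nm: ThioGlo1 (50uM final) reacts with free CoA thiol released as 20nM GCN5L2 acetylates H3(1-25) peptide (75uM) using acetyl-CoA (70uM). Compound and enzyme sat 15 min beforehand; 20 min room-temperature reaction.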
VDR inh – Inhibitors of the vitamin D receptor (VDR): qHTS | Vitamin D3 receptor (Homo sapiens), P11473 | VDR-SRC2-3 peptide fluorescence polarization, 2 h | Potency, µM, inactives show max response, negative = inhibition, hits mostly inhibitors | 400,000 compounds, 0.93% hits
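The screen uses fluorescence polarization to detect compounds that interfere with recruitment of the SRC2-3 coactivator peptide to VDR; plates are read after 2 h at room temperature.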
TDP1 cell CPT – qHTS for Inhibitors of human tyrosyl-DNA phosphodiesterase 1 (TDP1): qHTS in cells in presence of CPT; chicken DT40 Tdp1-/-;hTDP1 cells + 20 nM CPT, ATP luminescence, 48 h; Potency, µM (titrated, usually from 46.2 µM), for inactives: at the top dose activity change, negative = growth inhibition, hits mostly inhibitors; 420,000 compounds, 12% hits; AID 686979, 2013; also: nearly all actives have a fitted effect of over 55% in size
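Cell growth measured by CellTiter-Glo luminescence after a minimum 48 h, 37 C compound exposure with 20 nM CPT in Tdp1-knockout DT40 cells stably expressing hTDP1, seeded 400/well; qHTS titration format.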
DT40 TDP1 no CPT – qHTS for Inhibitors of human tyrosyl-DNA phosphodiesterase 1 (TDP1): qHTS in cells in absence of CPT; DT40 Tdp1-/- hTDP1 cells, no CPT, ATP luminescence, 48 h; Potency, µM (top dose mostly 46.2 µM), inactives show at the highest dose activity change, negative = growth inhibition, actives largely listed as inhibitors; 420,000 compounds, 15% hits; AID 686978, 2013; also: nearly all actives have a fitted effect of over 55% in size
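Cells were dispensed at 400 per well, compounds added by pin tool, plates incubated ≥48 hr at 37 °C, then CellTiter-Glo added for 30 min at room temperature before luminescence reading. Line: DT40 Tdp1-/- complemented with hTDP1; camptothecin omitted.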
* hit, by the source's call; ? = inconclusive; / = no result shown; [ ] = another dose, or the depositor's remark. Rows were chosen to be rich in hits. Some 18% of all compounds tested hit in one or more screens of this group. Calls follow the shape of the dose curve; as a rule, active = well fitted curve in the direction sought with a large enough effect; inconclusive = small, poorly fitted or top-dose-only effect, or another doubt; inactive = no such curve, though single readings can be large; an effect the other way counts as inactive or inconclusive. % is scaled to controls: 0 for no effect and ±100 for the full control effect; potency is read from the fitted curve at half-maximal effect.

SMILES	TDP1 block	PLK1 PBD inh	GCN5L2 inh	VDR inh	TDP1 cell CPT	DT40 TDP1 no CPT
COc1ccc(N2CCN(CC(=O)Nc3nc(C)cs3)CC2)cc1	/	-9%	-8%	-7%	4%	-5%
CCCCN1C(=O)C(CC(=O)NCc2ccco2)CC(C(=O)N(CC)CC)=C1C (stereo not given)	/	0%	/	/	-8%	-7%
COCC(=O)N(Cc1ccccc1)c1ccccn1	1%	-5%	-9%	-8%	4%	-10%
CCCn1c(=O)c(C(=O)Nc2ccccc2N)c(O)c2ccccc21	/	1%	/	/	26µM*	?
COc1ccc(NC(=O)C(c2ccc(C#N)cc2)n2c(=O)c(-c3cc4ccccc4[nH]3)nc3ccccc32)cc1 (stereo not given)	/	0%	/	/	21µM*	15µM*
CCn1ncc(/C=C/C(=O)Nc2c(C)nn(Cc3ccc(Cl)cc3Cl)c2C)c1C	0%	-9%	15%	-21%	15µM*	15µM*
COC(=O)c1ccc(NC(=O)CC2C(=O)N(c3cccc(C)c3)C(=O)N2C2CCCC2)cc1 (stereo not given)	-3%	/	-1%	3%	?	?
O=c1[nH]c2ccccc2c(O)c1O	-4%	11µM*	-16%	7.1µM*	8.2µM*	5.8µM*
O=S(=O)(Cc1nnnn1-c1ccccc1)c1ccc(Cl)cc1	3%	2%	-13%	-17%	12%	-1%
COc1ccc(S(=O)(=O)Nc2ccc(Cc3ccncc3)cc2)cc1OC	10%	-5%	-8%	7%	12µM*	15µM*
COc1ccc(CC(N)c2csc(Nc3ccc(C(=O)c4ccccc4)cc3)n2)cc1 (stereo not given)	/	-2%	/	/	12µM*	9.2µM*
COc1ccccc1NC(=O)c1cc(Cl)ccc1NC(=O)c1ccco1	-1%	-3%	-5%	-4%	-10%	-24%
S=C(Nc1ccc(Br)cc1)NC1CCCC1	-1%	-14%	2%	-6%	?	21µM*
CCN(c1ccccc1)S(=O)(=O)c1ccc(OC)c(NC(=O)c2cc(Cl)ccn2)c1	-3%	-5%	-17%	-9%	?	?
CN(C(=O)c1cccc(NC(=O)Cc2cccc(NC(=O)C3CCCN(C(=O)C4CCCC4)C3)c2)c1)C1CCC1 (stereo not given)	/	-14%	/	6%	16µM*	?
O=C(NCCCN1CCOCC1)c1cc2ccccc2cc1O	1%	-11%	-5%	-6%	-7%	-19%
O=C(O)C[C@H](O)C[C@H](O)/C=C/c1c(C2CC2)nc2ccccc2c1-c1ccc(F)cc1	/	/	/	/	2.7µM*	1.9µM*
CC(=O)c1cccc([N+](=O)[O-])c1	0%	-8%	-2%	-8%	3%	6%
COc1ccccc1NNC(=O)c1cccnc1Oc1ccccc1	-5%	-4%	-2%	1%	6%	-2%
CCOC(=O)c1c(SC)n(-c2ccccc2)c(=S)n(-c2ccccc2)c1=O	/	-1%	-1%	12%	-2%	-5%
Cc1cnccn1	/	/	/	/	?	11%
CCCOc1ccc(/C=C/C(=O)N2CCN(C(=O)c3ccco3)CC2)cc1OC	/	-1%	/	/	?	13µM*
CN(C(=O)c1ccc(NC(=O)Cc2cccc(NC(=O)C3CCCN(C(=O)C4CCCC4)C3)c2)cc1)C1CCCC1 (stereo not given)	3%	-6%	-5%	-21%	21µM*	?
CC(=O)c1cccc(NC(=O)/C=C/c2ccc([N+](=O)[O-])s2)c1	5%	-14%	-3%	?	1.3µM*	1.5µM*
COc1ccc(/C=C/C(=O)c2cc3cccc(OC)c3oc2=O)cc1	6%	-18%	-11%	?	?	23µM*
SMILES	TDP1 block	PLK1 PBD inh	GCN5L2 inh	VDR inh	TDP1 cell CPT	DT40 TDP1 no CPT
CC(C)C(c1nnnn1Cc1ccccc1)N1CCc2ccccc2C1 (stereo not given)	7%	-14%	-11%	9%	?	16µM*
COc1ccc2sc(N(Cc3cccnc3)C(=O)C3COc4ccccc4O3)nc2c1 (stereo not given)	3%	/	-3%	11%	?	?
CCOC(=O)C1CCCN(S(=O)(=O)c2ccc(S(=O)(=O)N3CCCC3)cc2)C1 (stereo not given)	2%	-2%	1%	-13%	4.6µM*	3.7µM*
Nc1cccc2c1C(=O)N(C(=O)c1cccc(S(=O)(=O)N3CCCCCC3)c1)C2=O	-2%	3.2µM*	-4%	?	-14%	-14%
COc1ccc(C2C(C#N)=C(N)N(c3ccccc3C#N)C3=C2C(=O)CCC3)cc1CN1CCCC1 (stereo not given)	9%	-5%	3%	-10%	?	?
CCCN(CCC)C(=O)C1CCCN(c2ncnc3onc(-c4ccc(F)cc4)c23)C1 (stereo not given)	-1%	/	2%	7%	5.2µM*	16µM*
CCOc1ccc(NC(=O)CCc2c(C)nc3cc(-c4ccccc4OC)nn3c2C)cc1	-6%	/	-2%	-12%	?	?
COC(=O)[C@@]1(Cc2ccccc2)[C@H]2C(=O)N(Cc3ccccc3)C(=O)[C@H]2[C@H]2CN=C(SCC(=O)c3ccccc3)N21	2%[56.1 µM]	-19%	-9%	-22%	?	18µM*
O=C(N/N=C/c1cc(Br)ccc1O)c1ccccc1Cl	3%	-2%	-3%	-12%	0.65µM*	0.92µM*
O=C(CCn1c(=O)[nH]c2ccccc21)NCC1Cc2cc(Cl)cc(-c3ccncc3)c2O1 (stereo not given)	/	/	/	/	4%	-27%
CCOC(=O)c1ccc(N=c2sc(C(=O)OC)cc(=O)n2Cc2ccco2)cc1	0%	-11%	-2%	?	13µM*	21µM*
CCN1C(=O)[C@H]2[C@H]3CN=C(SCc4ccc(Cl)cc4)N3[C@@](Cc3ccccc3)(C(=O)OC)[C@H]2C1=O	-6%[56.1 µM]	-8%	-17%	-4%	?	12µM*
CCC(CC)C(=O)N(C)c1c(C)nc2c(OCC(=O)N(C)C)cccn12	/	-4%	/	/	-15%	0%
CCOC(=O)[C@]12CCC=C1N(Cc1cccc3ccccc13)C(=O)[C@H](CC(=O)N1CCCC1)C2	/	-8%	/	/	18µM*	23µM*

Compound activity deposited in PubChem by National Center for Advancing Translational Sciences (NCATS).
